Data reported in PubChem BioAssay AID1259397 (Fisher Drug Discovery Resource Center, 2018).
Several values for one entry are separate records, joined by “and”; a condition that tells them apart may be missing. Equal values may be shown once. About 230 (0.18%) of roughly 130,000 compounds were called active.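 Rule for the calls: active = inhibition of cGAS enzyme activity at or above 60%; inactive = the rest.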 The list comes from a sample in which actives are over-represented; it also holds similar structures and randomly drawn compounds.

biological target: Cyclic GMP-AMP synthase (Mus musculus) (UniProt Q8C6L5); test: inhibitors of Mus musculus cyclic GMP-AMP synthase, initial high-throughput assay, cell-free, RapidFire MS (AID 1259397); settings: recombinant mouse cGAS, cGAMP by RapidFire MS; at 12.5 µM; stronger effect = higher value;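 note: enzyme stimulated by 45 bp dsDNA with ATP and GTP substrates; cGAMP share of summed cGAMP plus half ATP and half GTP signals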
Sequence (Q8C6L5 whole entry, looked up): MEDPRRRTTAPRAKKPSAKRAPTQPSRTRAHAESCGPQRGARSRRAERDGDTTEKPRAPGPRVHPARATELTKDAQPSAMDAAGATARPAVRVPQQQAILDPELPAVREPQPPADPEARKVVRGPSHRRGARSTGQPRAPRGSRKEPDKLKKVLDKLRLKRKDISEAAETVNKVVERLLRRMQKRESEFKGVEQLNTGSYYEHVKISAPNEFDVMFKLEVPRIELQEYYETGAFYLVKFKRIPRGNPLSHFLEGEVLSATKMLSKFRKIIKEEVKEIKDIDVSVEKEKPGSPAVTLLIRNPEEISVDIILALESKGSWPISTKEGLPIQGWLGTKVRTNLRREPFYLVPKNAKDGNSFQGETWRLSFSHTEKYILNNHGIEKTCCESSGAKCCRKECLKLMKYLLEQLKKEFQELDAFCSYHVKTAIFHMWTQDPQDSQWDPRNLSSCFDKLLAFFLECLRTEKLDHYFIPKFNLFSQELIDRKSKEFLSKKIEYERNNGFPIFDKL

SMILES | inhibition
CN1CCN(c2ccc(NC(=O)c3cccs3)c(C(F)(F)F)c2)CC1 | -17.2% (inactive)
CCC(=O)N1CCN(c2ccc(Cl)cc2NC(=O)c2cccs2)CC1 | -6.87% (inactive)
OCC1(Cc2ccccc2Cl)CCN(C2CCN(c3ccccc3)CC2)CC1 | -7.34% (inactive)
COCCCn1c(C)c(C)n2c3c(=O)n(CC(C)C)c(=O)n(C)c3nc12 | -5.91% (inactive)
COc1cc2c(cc1CNC1CCN(Cc3ccccc3)C1)OC(C)C2 (stereo unspecified) | -13.3% (inactive)
Cc1ccc(NC(=O)C(C)N2CCCC(C(F)(F)F)C2)cc1 (stereo unspecified) | -5.21% (inactive)
COc1ccc(CCn2c(SCCO)nc3c2c(=O)n(C)c(=O)n3C)cc1 | -8.65% (inactive)
CCCCOC1CC(N(C)Cc2ccc(S(=O)(=O)N(C)C)o2)C1(C)C (stereo unspecified) | -31.6% (inactive)
Cc1ncc(-c2c(-c3ccccc3)ncn2Cc2csc(N)n2)[nH]1 | -18.8% (inactive)
CC(C)(C)SCCNC(=O)CN(c1ccc(Cl)cc1Cl)S(=O)(=O)c1ccccc1 | -1.39% (inactive)
Cc1ccccc1NC(=O)Cn1cc(S(=O)(=O)c2ccc(F)cc2)c(=O)c2cc3c(cc21)OCO3 | -8.2% (inactive)
CCN(CCn1cccn1)C(=O)CC1C(=O)NCCN1C1Cc2ccccc2C1 (stereo unspecified) | 3.93% (inactive) and -3.95% (inactive)
NC(=O)c1cc(NC(=O)N2CCCCCC2c2ccco2)ccc1F (stereo unspecified) | -5.95% (inactive)
CC(C(=O)N1CCCC1)N1CCOC(CN(C)C)C1 (stereo unspecified) | -1.48% (inactive)
Cc1[nH]n2c(=O)c3c(nc2c1-c1cccc2ccccc12)CCCC3 | 1.14% (inactive)
CCOc1ccc(CNC(=O)Cc2sc(=S)[nH]c2C)cc1F | -6.57% (inactive)
CS(=O)(=O)Cc1nc(-c2cc3c(cc2F)NC(=O)CC3)cs1 | -12.8% (inactive)
CC(C)Oc1ccc(-c2cncn2C)cc1 | -19.6% (inactive)
CCC(c1nnc(SC(C)C(N)=O)n1Cc1ccccc1)N(C)C (stereo unspecified) | -4.22% (inactive)
COc1ccc(CC(=O)OCc2cc(-c3ccc4c(c3)OCO4)on2)cc1OC | -7.02% (inactive)
Cc1cc(CN2CCN3C(=O)CNC(=O)C3C2)ccc1N1CCCC1 (stereo unspecified) | -4.4% (inactive)
CC(Nc1cccc(Br)c1)N1C(=O)CCC1=O (stereo unspecified) | -5.36% (inactive)
CN(Cc1ccc(Br)s1)C(=O)CSCc1ccc(C#N)cc1 | 7.87% (inactive)

SMILES | inhibition
COc1ccc(NC(C)=O)cc1S(=O)(=O)Oc1ccc2c(c1)CCC2 | -14.7% (inactive)
CC(C)Cn1c(CN(Cc2ccccc2)CC2CC2)cnc1S(C)(=O)=O | -12.5% (inactive)
COC(=O)NC(C)C(=O)NCc1cccnc1Oc1c(C)cccc1C (stereo unspecified) | -19.5% (inactive)
CC(C)c1cc(C2CCN(C(=O)CN3CCOC3=O)CC2)[nH]n1 | -25.2% (inactive)
CCNC(=O)C1(C)CCN(Cc2ccc(C(=O)OCC)o2)C1 (stereo unspecified) | -5.82% (inactive)
O=C1NC(=O)C(=Cc2ccc(C(=O)O)cc2)S1 | 35.6% (inactive)
COc1cc(CNC(C)(C)CO)ccc1OCC(=O)Nc1ccc(C)cc1 | -4.89% (inactive)
CCO[C@H]1COC[C@@H]1NCC(=O)Nc1ccc(Cl)c(OC)c1 | -5.39% (inactive)
CCC1CCC(N(CC(=O)NC(C)C(=O)N(C)C)C(C)c2ccc(F)cc2)CC1 (stereo unspecified) | -8.3% (inactive)
N#Cc1ccc(F)c(COC(=O)c2cncc(Br)c2)c1 | 6.6% (inactive)
O=C1COCc2ccc(-c3cccnc3)cc2N1CC1CC1 | -11.8% (inactive)
Cc1cccc[n+]1CC(=O)C12CC3CC(CC(C3)C1)C2 | -6.75% (inactive)
Cc1sc2ncn(CC(=O)c3ccc[nH]3)c(=O)c2c1C | 14.3% (inactive)
FC(F)C(F)(F)C(F)(F)C(F)(F)CNCc1ccco1 | 6.11% (inactive)
Cc1ccc(C(=O)NCC(NC(=O)c2ccc(C)nc2)C(C)C)cn1 (stereo unspecified) | 3.43% (inactive)
O=C(Nc1ccccc1Cl)C(=O)N1CCC2(CC1)C(=O)Nc1ccccc12 | -33.1% (inactive)
CC1(C(=O)NCc2ccc3c(c2)OCO3)CCN1CCc1ccccc1 (stereo unspecified) | -12.7% (inactive)
Cc1nc2c(c(NCc3csc(-c4cnccn4)n3)n1)CCN(C)CC2 | -14.9% (inactive)
O=C(Cn1ccc(=O)c2ccccc21)Nc1cc(Cl)ccc1C(=O)N1CCCC1 | -4.35% (inactive)
Cn1c(=O)c2c(nc(CN3CCCCC3)n2Cc2cccc3ccccc23)n(C)c1=O | -3.06% (inactive)
N#Cc1ccc(C2=CSC3=NS(=O)(=O)CCN23)cc1 | -8.31% (inactive)
Cc1cccc(NCCNC(=O)c2oc(Br)cc2C)n1 | -6.38% (inactive)
CC(=O)OC(OC(C)=O)c1coc2c(F)cccc2c1=O | 2.77% (inactive)

SMILES | inhibition
CCC1(C)Cc2ccccc2-c2nc3[nH][nH]c(=S)n3c(=O)c21 (stereo unspecified) | 15% (inactive)
CC(=O)N(C)c1ccc(NC(=O)CNCCc2cccs2)cc1 | -11.1% (inactive)
C=C(C)Cn1c(N2CCN(Cc3cccc(C)c3)CC2)nc2c1c(=O)[nH]c(=O)n2C | -6.09% (inactive)
CN(Cc1nc(-c2ccc(Br)s2)no1)c1nccs1 | -1.14% (inactive)
CCN(CC)C(=O)N1CCCC(C(=O)Nc2ccc(S(=O)(=O)C(F)F)cc2)C1 (stereo unspecified) | 6.42% (inactive)
Cc1c(C(=O)NCc2cccc([N+](=O)[O-])c2)sc(=O)n1CCc1ccccc1 | -3.1% (inactive)
COc1cc(NC(=O)[C@@H](C)N2Cc3ccc(NCC(C)C)nc3C2=O)cc(OC)c1 | 7.27% (inactive)
CCc1ccc2oc3c(c(=O)c2c1)C(c1cccc([N+](=O)[O-])c1)N(c1cc(C)on1)C3=O (stereo unspecified) | -10.5% (inactive)
N#Cc1ccc(NC(c2ccccc2)c2ccccn2)nc1 (stereo unspecified) | 9.13% (inactive)
Cc1ccsc1C(CNC(=O)c1cnn2ccn(C)c12)N(C)C (stereo unspecified) | -20.4% (inactive)
COc1ccccc1CCc1nnc(CCC(=O)NC(C)CCn2cccn2)o1 (stereo unspecified) | 2.62% (inactive)
CN1CCN2CCN(C(=O)c3cccc(N4CCNC4=O)c3)CC2C1=O (stereo unspecified) | -13.8% (inactive)
CN(C)CCNc1cc(-c2n[nH]c(C(F)(F)F)n2)c2cc[nH]c2n1 | -6.32% (inactive)
CC(N)=C(C#N)C(=O)COC(=O)c1ccc([N+](=O)[O-])o1 | -1.77% (inactive)
CC1CN(Cc2ccccc2F)CCO1 (stereo unspecified) | -0.301% (inactive)
COc1ccc2c(c1)CCc1cc(C(=O)NC(C)c3c(C)nn(C)c3C)sc1-2 (stereo unspecified) | 0.0306% (inactive)
Cc1ccc(C)c(C=C2SC(N3CCOCC3)=NC2=O)c1 | -2.54% (inactive)
C#CC(CC)(CC)NC(=O)c1ccc(S(C)(=O)=O)cc1 | 1.64% (inactive)
COc1cccc(N(CN2C(=O)c3ccccc3C2=O)C(C)=O)c1 | 22.9% (inactive)
COc1ccc(OC)c(C2CCCN2Cn2nc(-c3ccccc3F)n(C)c2=S)c1 (stereo unspecified) | -6.22% (inactive)
COC(=O)Cn1nc([N+](=O)[O-])n(CC(=O)OC)c1=O | -9.81% (inactive)
CCC(c1ccccc1)C1(O)OC(=O)c2ccccc21 (stereo unspecified) | -3.91% (inactive)
CCC(CC)S(=O)(=O)NC(=O)c1c(C)nn(CC)c1Cl | -36.3% (inactive)

SMILES | inhibition
OC(c1ccc(Cl)c(F)c1)c1ncc(-c2ccccc2Cl)[nH]1 (stereo unspecified) | -1.95% (inactive)
CC1=C(C(=O)N2CCC(N3CCC(C(=O)NCC4CCCO4)CC3)CC2)OCCO1 (stereo unspecified) | -2.1% (inactive)
O=c1oc2c(CN3CC4CC(C3)c3cccc(=O)n3C4)c(O)ccc2cc1-c1nc2ccccc2s1 (stereo unspecified) | -0.297% (inactive)
CN1C(=O)Cc2cc(-c3csc(CCN4CCCCC4)n3)ccc21 | -45.7% (inactive)
CN(C(=O)c1ccc(=O)[nH]n1)C1c2ccccc2-c2ccccc21 | -2.89% (inactive) and -15.8% (inactive)
O=C(NCCC(F)(F)F)c1csc(N2CCN(Cc3ccccc3)C2=O)n1 | -6.72% (inactive)
Cc1cc(C)c(S(=O)(=O)Nc2ccc(-c3cn4ccc(C)nc4n3)cc2)c(C)c1 | -25.3% (inactive)
O=C(CCc1nc2ccccc2s1)NC1CCN(Cc2ccccc2)C1 (stereo unspecified) | -1.33% (inactive)
N#Cc1cccc(CN2CCN3C(C(=O)NCCCc4ccccc4)=COC3=NC2=O)c1 | -8.68% (inactive)
CC1(C(=O)NS(=O)(=O)c2cccc(OC(F)F)c2)CCN1C(=O)COc1ccc(Cl)cc1 (stereo unspecified) | -4.55% (inactive)
CCc1ccc(NC(=O)C(C)n2cc(C(F)(F)F)ccc2=O)cc1 (stereo unspecified) | -4.23% (inactive)
COC(=O)CCC(=O)N1CCCC(C(=O)c2ccc(-c3ccccc3)cc2)C1 (stereo unspecified) | -2.49% (inactive)
CC(=O)Nc1ccc(Cl)c(C(=O)N(C)CCc2nc3ccccc3[nH]2)c1 | -12.1% (inactive)
COc1cccc(N2C[C@@H]3C[C@@H](c4cccs4)N4CCC[C@@]34C2=O)c1 | -6.87% (inactive)
CCCNC(=O)C1(C)CCCN(Cc2c(C)nn(-c3ccccc3)c2C)C1 (stereo unspecified) | -6.24% (inactive)
CCn1ccc(C(=O)NCc2cccnc2Oc2ccc(C)nc2)n1 | 4.9% (inactive)
Cc1ccc(NC(=O)CN2Cc3ccccc3CC2C(N)=O)cc1 (stereo unspecified) | -6.79% (inactive)
O=C(CSc1nnc(-c2ccco2)o1)NC1CC1 | -7.76% (inactive)
CCN(CC(=O)NC(C)(C)C)c1cc(Cl)nc(N)n1 | -6.72% (inactive)
CC(C)Cc1ccc(C(=O)c2cccs2)cc1 | 2.67% (inactive)
Cc1ccc(-c2cnc(C(O)c3cccc(C)c3C)[nH]2)cc1 (stereo unspecified) | -3.19% (inactive)
COc1ccccc1CNC(=O)CC1C(=O)NCCN1Cc1ccccc1C (stereo unspecified) | -7.58% (inactive)
